Measurements taken from PubChem BioAssay (EPA / NIEHS).
Records with an inconclusive call do not appear. Activity calls are given as the source filed them. The calls were made as follows, unless noted: active = hit-call score of the fitted dose curve at least 0.9, where 1 is the maximum; inactive = score below 0.9.

What was measured:
[1] = ACEA_ER_80hr: ACEA Biosciences xCELLigence Real-Time Cell Analysis on Estrogen Receptor Agonism for Proliferation (AID 2282667; active = hit-call score of the fitted dose curve at least 0.9, where 1 is the maximum); details: T47D proliferation, impedance (xCELLigence), 80 h
Method in brief: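 Impedance readout (RT-CES) of T47D proliferation at 80 h post-dose; gain of signal vs DMSO baseline. Compounds: 8 conc, 1:4 serial, top 100 uM final, ≤0.5% DMSO; biological duplicate.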

[2] = biological target: CCAAT/enhancer-binding protein beta (Homo sapiens) (UniProt P17676); experiment: ATG_C_EBP_CIS: Attagene CIS-FACTORIAL HepG2 Assay for human CCAAT/Enhancer Binding Protein (C/EBP) beta (AID 2282927); details: HepG2 Attagene cis-factorial transcription factor reporter; actives raise or lower the signal
Method in brief: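 HepG2, transient MRTU transfection, 24 h treatment. RT-PCR plus CE fluorescence; DMSO negative control, bidirectional fit.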

[3] = ATG_CMV_CIS: Attagene CIS-FACTORIAL HepG2 Assay for human CMV (Internal Marker) (AID 2282928); details: HepG2 CMV promoter reporter, transcription factor profiling; actives raise or lower the signal;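 also: endpoint acts as a background internal control marker rather than a target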
Method in brief: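 Cell system: HepG2, transiently transfected multiple reporter units under cis promoters. Exposure: 24 h. Detection: RT-PCR, FAM labeling, HpaI digestion, capillary electrophoresis. Analysis: bidirectional, DMSO baseline.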

[4] = ATG_DR4_LXR_CIS: Attagene CIS-FACTORIAL HepG2 Assay for human Liver X Receptor (LXR), DR4 submotif (AID 2282929); details: HepG2 Attagene DR4 cis-reporter, mRNA transcription; actives raise or lower the signal
Method in brief: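 The endpoint is DR4-element-driven reporter transcripts after 24 h chemical exposure of transfected HepG2 cells. These were measured via RT-PCR and capillary electrophoresis, and gain or loss of signal was fitted relative to DMSO controls.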

[5] = biological target: Aryl hydrocarbon receptor (Homo sapiens) (UniProt P35869); experiment: ATG_Ahr_CIS: Attagene CIS-FACTORIAL HepG2 Assay for human Aryl Hydrocarbon Receptor (Ahr) (AID 2282930); details: HepG2 AhR cis-factorial reporter transcription; actives raise or lower the signal
Method in brief: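 Endogenous factor activity is tracked through cis-promoter reporter units transfected into HepG2 cells. Transcript levels at 24 h are read by fluorescent RT-PCR and capillary electrophoresis, with activity in either direction scored relative to DMSO.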

[6] = ATG_AP_1_CIS: Attagene CIS-FACTORIAL HepG2 Assay for human Activator Protein 1 (AP-1) (AID 2282931); details: HepG2 Attagene cis-factorial AP-1 reporter mRNA; actives raise or lower the signal
Method in brief: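 Readout is reporter transcript level from endogenous transcription factor activity, quantified by RT-PCR with fluorescent primer extension and capillary electrophoresis. Transiently transfected HepG2 cells, 24 h exposure. Curves fitted both directions versus DMSO.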

[7] = ATG_BRE_CIS: Attagene CIS-FACTORIAL HepG2 Assay for human Bone Morphogenetic Protein (BMP) Response Element (BRE) (AID 2282933); details: HepG2 BMP response element reporter, Attagene transcription factor profiling; actives raise or lower the signal
Method in brief: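 Endogenous transcription factor activity at a BMP response element was monitored in transfected HepG2 cells 24 h after dosing. Fluorescent RT-PCR products were resolved by capillary electrophoresis, and activity was fitted in both directions versus DMSO.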

[8] = biological target: Retinoic acid receptor alpha (Homo sapiens) (UniProt P10276); experiment: ATG_DR5_RAR_CIS: Attagene CIS-FACTORIAL HepG2 Assay for human Retinoic Acid Receptor Alpha (RARE), DR5 submotif (AID 2282934); details: HepG2 Attagene cis-factorial RARE DR5 reporter, mRNA; actives raise or lower the signal
Method in brief: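 After 24 h of chemical exposure, transiently transfected HepG2 cells were lysed for total RNA; the DR5-regulated reporter transcript was quantified via RT-PCR and capillary electrophoresis, with activity fitted bidirectionally against DMSO.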

[9] = biological target: Transcription factor E2F1 (Homo sapiens) (UniProt Q01094); experiment: ATG_E2F_CIS: Attagene CIS-FACTORIAL HepG2 Assay for human E2F Transcription Factor 1 (AID 2282935); details: HepG2 Attagene cis-reporter, E2F reporter RNA transcripts; actives raise or lower the signal
Method in brief: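 Endogenous E2F1 activity read through cis-promoter reporter units transfected into HepG2. After 24 h compound treatment, reporter mRNA measured by RT-PCR, HpaI digestion and capillary electrophoresis. Bidirectional fit versus DMSO.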

[10] = ATG_E_Box_CIS: Attagene CIS-FACTORIAL HepG2 Assay for human Enhancer Box (E-box) (AID 2282936); details: HepG2 E-box cis-reporter transcription, actives raise or lower the signal
Method in brief: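 HepG2 cells transiently transfected with multiplexed cis-element reporter units, dosed 24 h; reporter mRNA quantified by RT-PCR, 6-FAM labelling, HpaI digestion and capillary electrophoresis. E-box (USF1) signal fitted bidirectionally vs DMSO.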

[11] = ATG_M_61_CIS: Attagene CIS-FACTORIAL HepG2 Assay for M61 Transcription Factor (Internal Marker) (AID 2282937); details: HepG2 Attagene CIS-FACTORIAL M61 internal marker reporter; actives raise or lower the signal
Method in brief: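 Readout is reporter mRNA by RT-PCR, fluorescent primer extension and capillary electrophoresis, with gain or loss fitted relative to DMSO. Transfected HepG2 cells carrying endogenous-TF-driven cis reporters were exposed to chemicals for 24 hours.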

[12] = ATG_EGR_CIS: Attagene CIS-FACTORIAL HepG2 Assay for human Early Growth Response 1 (EGR1) (AID 2282938); details: HepG2 Attagene CIS-FACTORIAL EGR reporter mRNA; actives raise or lower the signal
Method in brief: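 After 24 h compound exposure, RNA from reporter-transfected HepG2 cells was reverse-transcribed, PCR-amplified, fluorescently labelled and resolved by capillary electrophoresis. EGR1 reporter transcript changes, up or down, were fitted against DMSO, reflecting endogenous transcription-factor activity.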

[13] = ATG_M_19_CIS: Attagene CIS-FACTORIAL HepG2 Assay for M19 Transcription Factor (Internal Marker) (AID 2282939); details: HepG2 Attagene CIS-FACTORIAL M19 internal marker reporter; actives raise or lower the signal
Method in brief: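 Background-control endpoint from a multiplexed HepG2 reporter panel. Cells carrying cis-regulated reporter constructs are treated 24 h, then reporter transcripts are amplified, fluorescently labelled and sized by capillary electrophoresis. DMSO defines baseline.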

[14] = ATG_ERE_CIS: Attagene CIS-FACTORIAL HepG2 Assay for Estrogen Response Element (ERE) (AID 2282940); details: HepG2 ERE cis-reporter, Attagene RNA transcript; actives raise or lower the signal
Method in brief: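 Cells used were human hepatoma HepG2, transfected with multiple reporter transcription units under cis-regulatory promoters. Reporter mRNA, read 24 h post-dosing via fluorescent RT-PCR products on capillary electrophoresis, was fitted bidirectionally relative to DMSO.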

[15] = ATG_Ets_CIS: Attagene CIS-FACTORIAL HepG2 Assay for human Erythroblast Transformation Specific (ETS) (AID 2282941); details: HepG2 ETS cis-reporter transcription, actives raise or lower the signal
Method in brief: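 After transient cis-reporter transfection, HepG2 cells receive test chemical for 24 h. Reporter mRNA levels, measured by RT-PCR and capillary electrophoresis fluorescence, are analysed bidirectionally relative to the DMSO baseline.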

[16] = biological target: Hepatocyte nuclear factor 3-beta (Homo sapiens) (UniProt Q9Y261); experiment: ATG_FoxA2_CIS: Attagene CIS-FACTORIAL HepG2 Assay for human Forkhead box A2 (FOXA2) (AID 2282942); details: HepG2 cis-reporter transcription factor activity, 24 h; actives raise or lower the signal
Method in brief: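 Endogenous transcription factor activity is captured via cis-element-driven reporter transcripts in transfected HepG2. Total RNA taken at 24 h post-dosing; labelled RT-PCR products resolved by capillary electrophoresis. Gain or loss fitted versus DMSO.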

[17] = ATG_FoxO_CIS: Attagene CIS-FACTORIAL HepG2 Assay for human Forkhead box O (FoxO) (AID 2282943); details: HepG2 Attagene cis-reporter, FoxO element, mRNA; actives raise or lower the signal
Method in brief: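 Transfected HepG2 reporter cells exposed to test chemical for 24 h; reporter RNA measured by reverse transcription, PCR and fluorescent capillary electrophoresis; curves fitted for increases and decreases against DMSO.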

[18] = ATG_GATA_CIS: Attagene CIS-FACTORIAL HepG2 Assay for human GATA Binding Protein (AID 2282944); details: HepG2 GATA cis-element reporter, Attagene multiplex mRNA; actives raise or lower the signal
Method in brief: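 Endogenous transcription factor activity was captured through cis-promoter-driven reporters in transfected HepG2 cells. After 24 h exposure, reporter transcripts were quantified by RT-PCR with fluorescent capillary electrophoresis, and responses fitted both directions against DMSO.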

[19] = ATG_AP_2_CIS: Attagene CIS-FACTORIAL HepG2 Assay for human Activator Protein 2 (AP-2) (AID 2282932); details: HepG2 AP-2 cis-reporter, Attagene transcription factor profiling; actives raise or lower the signal
Method in brief: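 HepG2 cells transiently transfected with cis-element reporter units and exposed for 24 h. Reporter mRNA measured by RT-PCR, FAM labelling, HpaI digestion and capillary electrophoresis. Changes in either direction fitted relative to DMSO.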

Measured: AC50

Sequence of CCAAT/enhancer-binding protein beta (Homo sapiens) (P17676 whole entry, looked up): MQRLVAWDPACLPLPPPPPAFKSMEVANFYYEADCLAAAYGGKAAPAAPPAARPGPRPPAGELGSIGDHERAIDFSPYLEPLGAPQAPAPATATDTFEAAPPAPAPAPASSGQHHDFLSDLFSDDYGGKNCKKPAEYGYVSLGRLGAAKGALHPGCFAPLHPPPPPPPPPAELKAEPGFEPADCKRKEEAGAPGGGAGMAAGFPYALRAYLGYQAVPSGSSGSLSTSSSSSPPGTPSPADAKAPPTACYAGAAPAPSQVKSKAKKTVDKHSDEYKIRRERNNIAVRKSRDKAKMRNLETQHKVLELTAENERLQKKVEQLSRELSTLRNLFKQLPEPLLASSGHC
Sequence of Retinoic acid receptor alpha (Homo sapiens) (P10276 whole entry, looked up): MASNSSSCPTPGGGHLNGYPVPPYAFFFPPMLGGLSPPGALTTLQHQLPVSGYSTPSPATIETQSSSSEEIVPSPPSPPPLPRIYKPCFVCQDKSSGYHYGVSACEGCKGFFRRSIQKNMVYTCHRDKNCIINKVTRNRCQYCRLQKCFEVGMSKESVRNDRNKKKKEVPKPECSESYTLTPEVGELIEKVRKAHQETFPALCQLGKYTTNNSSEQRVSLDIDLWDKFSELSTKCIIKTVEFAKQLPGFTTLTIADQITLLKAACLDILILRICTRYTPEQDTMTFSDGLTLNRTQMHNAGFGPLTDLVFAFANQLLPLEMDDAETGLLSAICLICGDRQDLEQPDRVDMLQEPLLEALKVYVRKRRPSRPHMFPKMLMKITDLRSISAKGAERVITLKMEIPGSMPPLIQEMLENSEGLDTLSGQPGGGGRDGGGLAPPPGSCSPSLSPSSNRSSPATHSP
Sequence of Aryl hydrocarbon receptor (Homo sapiens) (P35869 whole entry, looked up): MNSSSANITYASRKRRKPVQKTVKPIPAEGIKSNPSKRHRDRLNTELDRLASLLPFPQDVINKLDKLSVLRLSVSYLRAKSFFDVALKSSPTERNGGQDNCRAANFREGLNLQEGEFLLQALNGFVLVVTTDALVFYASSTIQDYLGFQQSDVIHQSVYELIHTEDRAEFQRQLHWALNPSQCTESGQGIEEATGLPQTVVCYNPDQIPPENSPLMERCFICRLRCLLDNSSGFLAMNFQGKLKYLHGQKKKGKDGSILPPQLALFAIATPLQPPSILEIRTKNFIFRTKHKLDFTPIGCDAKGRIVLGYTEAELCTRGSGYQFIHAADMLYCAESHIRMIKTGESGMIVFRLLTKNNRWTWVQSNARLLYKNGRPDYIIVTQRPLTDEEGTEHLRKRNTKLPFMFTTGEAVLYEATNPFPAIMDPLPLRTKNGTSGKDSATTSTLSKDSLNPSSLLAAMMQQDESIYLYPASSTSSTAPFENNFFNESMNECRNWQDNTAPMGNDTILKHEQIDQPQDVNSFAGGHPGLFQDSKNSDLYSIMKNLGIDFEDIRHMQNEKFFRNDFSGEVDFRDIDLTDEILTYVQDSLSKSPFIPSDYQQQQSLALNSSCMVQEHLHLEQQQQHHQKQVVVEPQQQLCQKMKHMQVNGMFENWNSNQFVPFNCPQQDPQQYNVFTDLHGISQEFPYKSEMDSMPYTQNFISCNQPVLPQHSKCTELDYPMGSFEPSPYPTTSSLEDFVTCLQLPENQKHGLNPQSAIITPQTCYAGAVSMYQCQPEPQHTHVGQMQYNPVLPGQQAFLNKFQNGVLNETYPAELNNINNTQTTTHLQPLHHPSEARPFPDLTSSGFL
Sequence of Transcription factor E2F1 (Homo sapiens) (Q01094 whole entry, looked up): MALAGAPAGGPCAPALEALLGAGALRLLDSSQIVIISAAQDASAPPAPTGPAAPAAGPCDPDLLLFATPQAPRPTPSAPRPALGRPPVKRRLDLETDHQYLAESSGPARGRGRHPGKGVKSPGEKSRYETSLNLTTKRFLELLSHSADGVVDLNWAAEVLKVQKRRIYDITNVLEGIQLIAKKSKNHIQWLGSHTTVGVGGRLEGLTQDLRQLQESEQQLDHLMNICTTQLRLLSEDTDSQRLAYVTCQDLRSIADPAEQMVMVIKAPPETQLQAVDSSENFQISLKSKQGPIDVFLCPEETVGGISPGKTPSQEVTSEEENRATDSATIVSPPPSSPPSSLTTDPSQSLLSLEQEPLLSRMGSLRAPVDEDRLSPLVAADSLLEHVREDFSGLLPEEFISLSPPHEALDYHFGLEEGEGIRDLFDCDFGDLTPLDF
Sequence of Hepatocyte nuclear factor 3-beta (Homo sapiens) (Q9Y261 whole entry, looked up): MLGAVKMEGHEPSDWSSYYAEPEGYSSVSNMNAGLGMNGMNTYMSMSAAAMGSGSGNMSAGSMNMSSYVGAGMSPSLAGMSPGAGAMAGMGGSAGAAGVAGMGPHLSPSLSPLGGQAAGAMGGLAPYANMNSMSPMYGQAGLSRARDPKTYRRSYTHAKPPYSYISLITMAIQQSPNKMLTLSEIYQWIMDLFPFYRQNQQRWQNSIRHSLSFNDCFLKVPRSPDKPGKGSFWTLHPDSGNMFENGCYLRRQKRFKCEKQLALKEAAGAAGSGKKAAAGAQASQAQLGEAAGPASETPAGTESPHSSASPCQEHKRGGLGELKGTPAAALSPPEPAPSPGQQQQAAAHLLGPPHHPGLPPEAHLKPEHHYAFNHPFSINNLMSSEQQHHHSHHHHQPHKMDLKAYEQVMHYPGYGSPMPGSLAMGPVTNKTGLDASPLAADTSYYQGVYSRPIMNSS

CCC(C)C(=O)OC (configuration not stated)
active: [1] 0.0271 µM
not listed: [19]
inactive: all other assays above

CCc1occc(=O)c1O
active: [5] 65.6 µM
not listed: [11] | [12]
inactive: all other assays above

Cn1ccnc1
not listed: [13] | [19]
inactive: all other assays above
